Rows were chosen to be rich in hits. Some 7.5% of all compounds tested hit in one or more screens of this group.
HCV inh – blocks hepatitis C virus; Huh7.5.1 HCVcc-Cre infection, luciferase reporter, 44 h; Potency, µM (titrated, usually from 41.8 µM), most hits filed as inhibitors; 340,000 tested, 3.4% active; AID 651820
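Cells seeded at 1,000/well and cultured 4 h, then compounds added followed by HCVcc-Cre virus (~0.5 moi). After 44 h further culture, luciferase substrate was added, plates held 15 min at room temperature, and luminescence read for 15 sec.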
HCMV antiviral – human cytomegalovirus inhibition; 410,000 tested, 4.5% active; AID 1259415; HFF cells, HCMV-luciferase reporter, 72 h; hits give low values; activity change, negative = inhibition, % at 57.5 µM; in the data active = activity change below about -60%; inconclusive = no clear call, values can overlap the other calls; inactive = above about -39%
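Two compound doses tested in HFFs infected with HCMV-luciferase, MOI 1 PFU/cell, 72 h at 37C. Lysate luminescence read with OneGlo; data normalized against buffer-only and 10uM Salinomycin inhibitor controls.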
FMDV inh – foot and mouth disease virus antiviral activity; FMDV antiviral cell-based qHTS; Potency, µM (titrated, usually from 57.9 µM), actives largely listed as inhibitors; 410,000 tested, 1.2% active; AID 1159524; calls by dose curve; tested in HEK293T cells; also: read-out not given here; nearly all actives have a fitted effect of over 45% in size
FBPA Giardia inh – inhibitors of Giardia lamblia fructose-1,6-bisphosphate aldolase | purified Giardia FBPA | 290,000 tested, 0.71% active | Potency, µM (titrated, usually from 59.6 µM), hits mostly inhibitors | A8B2U2 | AID 2451; also: nearly all actives have a fitted effect of over 55% in size
Target sequence (A8B2U2 whole entry, looked up): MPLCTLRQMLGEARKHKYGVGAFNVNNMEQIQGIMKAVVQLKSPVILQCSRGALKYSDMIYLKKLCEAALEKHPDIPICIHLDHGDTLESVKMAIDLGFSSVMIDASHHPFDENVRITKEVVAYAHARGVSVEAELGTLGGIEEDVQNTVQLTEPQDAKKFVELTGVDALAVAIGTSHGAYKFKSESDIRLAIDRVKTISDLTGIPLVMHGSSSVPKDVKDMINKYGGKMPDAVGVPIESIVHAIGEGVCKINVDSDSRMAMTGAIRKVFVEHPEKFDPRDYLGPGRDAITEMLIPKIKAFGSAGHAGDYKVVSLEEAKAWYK
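Giardia FBPA (40 nM reagent) was preincubated 10 min at RT with compound (up to 57.5 uM final), then substrate plus GAPDH/TPI/NAD/arsenate coupling system with diaphorase/resazurin was added; resorufin fluorescence (525/598 nm) was read after 20 min.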
Vaccinia Venus – vaccinia inhibition (Venus reporter); 330,000 tested, 0.46% active; Vaccinia virus Venus reporter expression, fluorescence; Potency, µM (series often up to 36.5 µM), most hits filed as inhibitors; calls by dose curve; tested in A549 cells; also: nearly all actives have a fitted effect of over 30% in size
Vaccinia mCherry – inhibitors of vaccinia virus infection (mCherry reporter signal) | Vaccinia virus mCherry reporter infection, fluorescence | Potency, µM (titrated, usually from 36.5 µM), most hits filed as inhibitors | 310,000 tested, 0.63% active; calls by dose curve; tested in A549 cells; also: nearly all actives have a fitted effect of over 35% in size
Each line names hits and unclear results; the compound was inactive in the other large screens. Unless noted, calls follow the shape of the dose curve; as a rule, active = well fitted curve in the direction sought with a large enough effect; inconclusive = small, poorly fitted or top-dose-only effect, or another doubt; inactive = no such curve, though single readings can be large; an effect the other way counts as inactive or inconclusive.

Cc1nc(N2CCCCC2C)c2c(C)c(C(=O)Nc3cccc(C(F)(F)F)c3)sc2n1 (stereo not given)	HCV inh inconclusive, FMDV inh inconclusive
CCn1c(N2CCN(Cc3ccc([N+](=O)[O-])cc3)CC2)nc2ccccc21	FMDV inh inconclusive, FBPA Giardia inh inconclusive (no result: Vaccinia Venus, Vaccinia mCherry)
COc1ccc(C2C(C#N)=C(N)N(N(C)C)C3=C2C(=O)CC(C)(C)C3)cc1OC (stereo not given)	none
Cc1nc(SCC(=O)N2CC(=O)Nc3ccccc32)nc(C)c1C	none
COCCNC(=O)CN1C(=O)c2cccnc2Sc2ccccc21	none (no result: HCV inh, FBPA Giardia inh)
COC(=O)[C@H]1[C@H](CO)[C@H]2Cn3c(cccc3=O)[C@@H]1N2Cc1ccncc1	none (no result: HCV inh, FMDV inh, FBPA Giardia inh, Vaccinia Venus, Vaccinia mCherry)
CN1CCN(C(=O)C2CCC(CNS(=O)(=O)c3cccc4cccnc34)CC2)CC1 (stereo not given)	none
CCn1nc2cc(C(=O)NCC34CC5CC(CC(C5)C3)C4)ccc2c1OC	none
CN(C)CC1CCC/C(=C\c2ccc(OC(=O)/C=C/c3ccc(Cl)c(Cl)c3)cc2)C1=O (stereo not given)	HCV inh inconclusive, FMDV inh 40µM (no result: FBPA Giardia inh)
COC(=O)C1=C(c2ccc(F)cc2OCc2ccccc2)C[C@@H]2CC[C@H]1N2C(=O)N1CCCC1	HCV inh 11µM, FMDV inh inconclusive (no result: FBPA Giardia inh)
COc1ccc(/C=C(\C#N)c2nc3ccc(C)cc3[nH]2)cc1Oc1ccc(C(F)(F)F)cc1[N+](=O)[O-]	HCV inh inconclusive, HCMV antiviral -68
CC1(c2ccccc2Cl)NC(=O)N(CC(=O)Nc2ccc(N3CCCCC3)cc2)C1=O (stereo not given)	HCV inh inconclusive, HCMV antiviral inconclusive (no result: FBPA Giardia inh)
CN1Cc2c(N3CCOCC3)nc3sc(C#N)c(N)c3c2CC1(C)C	none
O=C(Oc1ccccc1F)c1nc(SCc2ccc(F)cc2)ncc1Cl	none (no result: HCV inh, FBPA Giardia inh)
COc1ccc(C(=O)Cn2c(C(=O)/C=C/c3ccccc3)nc3ccccc32)cc1	HCV inh inconclusive, FMDV inh 8.9µM (no result: Vaccinia Venus, Vaccinia mCherry)
COC(=O)CC1=C(C(=O)OC)C(c2cccs2)C(C#N)=C(N)O1 (stereo not given)	HCMV antiviral -101, Vaccinia Venus inconclusive
COc1ccc2c3c(n(C)c2c1)[C@@H](CO)N(C(C)=O)CC31CN(Cc2nccs2)C1	none (no result: HCV inh, FMDV inh, FBPA Giardia inh, Vaccinia Venus, Vaccinia mCherry)
CCc1ccc(NCc2ccc(OC)c(Cn3ccnc3)c2)cc1	HCV inh inconclusive, HCMV antiviral -64, FMDV inh inconclusive (no result: Vaccinia Venus, Vaccinia mCherry)
O=C(O)CCSc1nnc(COc2cccc3ccccc23)n1-c1cccc(Cl)c1	HCMV antiviral -99
O=C1N(Cc2cccnc2)C[C@@H]2C[C@@H](c3cccc(OC4CCCC4)c3)N3CCC[C@@]123	HCV inh 13µM, HCMV antiviral inconclusive
Cc1[nH][nH]c(=O)c1C(c1ccc(-c2cccc(Cl)c2)o1)c1c(C)[nH][nH]c1=O	FMDV inh inconclusive, FBPA Giardia inh 5µM, Vaccinia mCherry inconclusive (no result: HCMV antiviral)
CCc1ccc2nc(SCC(=O)N3CC(=O)Nc4ccccc43)c(C#N)cc2c1	HCV inh 4.5µM, Vaccinia Venus inconclusive, Vaccinia mCherry inconclusive
COc1ccc(Cl)cc1NC(=O)CN(c1cccc(C)c1C)S(=O)(=O)c1ccccc1	HCMV antiviral -62 (no result: HCV inh, FBPA Giardia inh)
COc1ccc(CCNC(=O)CN(Cc2ccc(Cl)cc2)S(C)(=O)=O)cc1	none (no result: Vaccinia Venus, Vaccinia mCherry)
COc1ccc(C(=O)Nc2cccc3c2CCCC3)cc1	none (no result: Vaccinia Venus, Vaccinia mCherry)
COC(=O)C1=C(c2cc3ccccc3o2)C[C@@H]2CC[C@H]1N2C(=O)N1CCCCC1	HCV inh inconclusive, FMDV inh inconclusive, Vaccinia Venus inconclusive (no result: FBPA Giardia inh)
O=c1[nH]nc(Cc2ccc(-c3cccc(Cl)c3)o2)c2ccccc12	HCV inh inconclusive, FMDV inh inconclusive
Cc1ccc2c(c1)CCCN2C(=O)c1cc(C)on1	none (no result: FBPA Giardia inh, Vaccinia Venus, Vaccinia mCherry)
COCc1cc(C2SCC(=O)Nc3c2c(=O)[nH]n3C(C)C)ccc1OC (stereo not given)	HCV inh 5.6µM (no result: Vaccinia mCherry)
COc1ccc(C(=O)Nc2cccc3c2CCCC3)c(OC)c1	HCV inh 31.6µM (no result: FBPA Giardia inh)
Cc1ccn2c(-c3csc(NCc4ccco4)n3)c(C)nc2c1	HCV inh inconclusive, HCMV antiviral -68, FMDV inh inconclusive, FBPA Giardia inh inconclusive (no result: Vaccinia Venus, Vaccinia mCherry)
O=C(COC(=O)c1ccccc1Oc1ccccc1)Nc1ccc(Br)cc1	none (no result: HCV inh, HCMV antiviral, FMDV inh, FBPA Giardia inh)
CCN(CC)c1ccc(NC(=O)c2cnn(-c3ccccc3)c2-n2cccc2)c(C)c1	HCMV antiviral inconclusive, FMDV inh inconclusive, Vaccinia Venus inconclusive (no result: HCV inh, FBPA Giardia inh)
COc1ccc(C(=O)CSc2nc3ccccc3n2CC(=O)c2ccccc2)cc1	HCV inh inconclusive, HCMV antiviral -66 (no result: FMDV inh)
CN1Cc2c(N3CCOCC3)nc3sc(C(=O)c4ccc(Br)cc4)c(N)c3c2CC1(C)C	HCMV antiviral -94.7, Vaccinia mCherry 6.31µM
COc1ccc(CNCc2c(C(=O)O)n(Cc3ccc(F)cc3)c3cc(C)ccc23)cc1OC	HCMV antiviral -68 (no result: HCV inh, FBPA Giardia inh)
Oc1cc(Nc2cccnc2)cc2cccnc12	HCMV antiviral -98 (no result: HCV inh, FBPA Giardia inh, Vaccinia Venus, Vaccinia mCherry)
O=C(/C=C/c1ccccc1Cl)c1ccc[nH]1	HCV inh inconclusive, HCMV antiviral -62, Vaccinia Venus inconclusive, Vaccinia mCherry 13µM
CCCCn1c(N)c(N(CC(C)C)C(=O)CSc2nn(-c3ccc(F)cc3)c(=S)s2)c(=O)[nH]c1=O	HCV inh inconclusive (no result: FBPA Giardia inh, Vaccinia Venus, Vaccinia mCherry)
Cc1ccc(OCC(O)CN2C(=O)NC(C)(C)C2=O)c(C)c1 (stereo not given)	none (no result: Vaccinia Venus, Vaccinia mCherry)
Cc1cc(NC(=O)Cn2cc([N+](=O)[O-])cn2)n(Cc2ccc(F)cc2)n1	none
CNC(=O)CSc1nc2ccccc2c(=O)n1CCc1ccccc1	none
O=C1[C@@H]2Cc3c([nH]c4ccccc34)C(c3ccccc3)N2C(=O)CN1C1CCN(Cc2ccccc2)CC1 (stereo not given in full)	HCMV antiviral -76, Vaccinia Venus inconclusive, Vaccinia mCherry inconclusive
COc1ccccc1NC(=O)N1CCN(c2ccnc3cc(Cl)ccc23)CC1	HCV inh inconclusive, HCMV antiviral -67, FMDV inh inconclusive, Vaccinia mCherry inconclusive
COc1ccccc1N(Cc1ccccc1)S(=O)(=O)c1cccc(C(=O)NC2CC(C)(C)NC(C)(C)C2)c1	HCV inh 2.24µM, Vaccinia Venus inconclusive, Vaccinia mCherry inconclusive (no result: FBPA Giardia inh)
Cc1nn(-c2ccccn2)c2c1-c1nc(N3CCOCC3)ncc1CC2	FBPA Giardia inh inconclusive (no result: Vaccinia mCherry)
Oc1ccc(Br)cc1-c1cc(-c2ccc(Cl)cc2)n[nH]1	HCV inh 10µM, HCMV antiviral -77, Vaccinia Venus inconclusive (no result: Vaccinia mCherry)
Cc1ccc(NS(=O)(=O)c2c(C(=O)N3CCCCCC3)c(C)n(C)c2C)cc1C	none (no result: FBPA Giardia inh, Vaccinia Venus, Vaccinia mCherry)
COc1ccc(-c2cn3nc(N4CCCC(C(=O)Nc5cc(C)cc(C)c5)C4)sc3n2)cc1 (stereo not given)	none (no result: HCV inh, FBPA Giardia inh)
CCOC(=O)N1CCN(C(=O)CN(c2cc(Cl)ccc2OC)S(=O)(=O)c2ccccc2)CC1	HCMV antiviral -92
